G9a block = blocks human histone lysine methyltransferase G9a; G9a H3K9 monomethylation, AlphaScreen, 2 h; Potency, µM (highest dose often 102 µM), for the others: at the top dose activity, negative = inhibition, usual class: inhibitors; 350,000 compounds, 8.8% hits; AID 504332; note: % is set by controls: 0 for no effect and ±100 for the full control effect; nearly all actives have a fitted effect of over 75% in size
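Chemiluminescent proximity detection of H3K9 monomethylation, read after 10 min bead incubation in the dark. Reaction: 20 nM G9a, 500 nM biotin-H3K9 peptide, 20 uM SAM cofactor, 2 h, room temperature, following 15 min enzyme-compound preincubation.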
BAZ2B block = BAZ2B (human) inhibition. 360,000 compounds, 4.4% hits. Q9UIF8. Potency, µM (doses to about 114 µM), inactives show at the highest dose activity change, negative = inhibition, actives largely listed as inhibitors. AID 504333. AlphaScreen BAZ2B-H3K14Ac peptide displacement; note: % is set by controls: 0 for no effect and ±100 for the full control effect; nearly all actives have a fitted effect of over 60% in size
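In this displacement format the biotinylated H3(5-23) peptide acetylated at Lys14 serves as ligand at 50 nM, with BAZ2B at 50 nM in PBS pH 7.4 containing 0.01% Tween-20. Donor and acceptor beads are 10 ug/mL final.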
PLK1 PBD inh = inhibitors of human PLK1 polo-box domain binding. Plk1 PBD binding of FITC phosphopeptide, fluorescence polarization. 360,000 compounds, 2.8% hits. Potency, µM, for inactives: max response, negative = inhibition, usual class: inhibitors; note: series mostly up to about 57 µM; % is set by controls: 0 for no effect and ±100 for the full control effect; nearly all actives have a fitted effect of over 65% in size
Sfp PPTase inh = blocks B. subtilis Sfp PPTase activity. Q9F4F7. Biochemical Sfp PPTase activity, qHTS. Potency, µM, inactives show largest response in the series, negative = inhibition, usual class: inhibitors. 310,000 compounds, 3.5% hits. AID 1490;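 note: the enzyme is Sfp with the accession as filed and its product quenches rhodamine fluorescence; 0% = enzyme reaction without inhibitor and -100% = no enzyme wells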
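Reaction rates are the 30-min fluorescence difference (ex 525, em 598 nm) in wells containing 15 nM Sfp, 5 uM rhodamine-CoA and 12.5 uM BHQ-2-YbbR at pH 7.6 with 10 mM MgCl2.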
JMJD2A Tudor = inhibitors of human JMJD2A Tudor domain | Potency, µM (series often up to 114 µM), for inactives: top-dose activity change, negative = inhibition, actives largely listed as inhibitors | AID 504339 | 390,000 compounds, 4.4% hits | AlphaScreen JMJD2A-Tudor / H3K4me3 peptide binding | O75164; note: % is set by controls: 0 for no effect and ±100 for the full control effect; nearly all actives have a fitted effect of over 50% in size
HP1b binding inh = inhibitors of HP1-beta chromodomain binding to methylated histone tails; P83916; AlphaScreen HP1-beta / biotin-H3K9me3 peptide binding; Potency, µM (top dose mostly 114 µM), for inactives: at the highest dose activity change, negative = inhibition, usual class: inhibitors; 390,000 compounds, 0.56% hits; note: nearly all actives have a fitted effect of over 70% in size
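Compound inhibition of the preformed complex between 50 nM HP1-beta and 50 nM biotinylated H3K9me3 peptide was read by AlphaScreen. Buffer was PBS pH 7.4 with 0.01% Tween-20. Incubations ran 30 min at room temperature, with 10 ug/mL donor/acceptor beads.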
The depositor's hits bear a star; [ ] = remark or other dose. Rows were chosen to be rich in hits. Some 12% of all compounds tested hit in one or more screens of this group. Calls come from the whole dose curve; as a rule, active = well fitted curve in the direction sought with a large enough effect; inconclusive = small, poorly fitted or top-dose-only effect, or another doubt; inactive = no such curve, though single readings can be large; an effect the other way counts as inactive or inconclusive. Potency is the fitted concentration of half-maximal effect.

How did CCOc1ccccc1NC(=O)c1cccn(Cc2ccccc2C)c1=O do in these assays?
G9a block: 17.1%[59 µM]; BAZ2B block: 3.3%; JMJD2A Tudor: -10.3%; HP1b binding inh: 20.1%[57 µM]

How did O=C1CC2OCC=C3CN4CC[C@]56c7ccccc7N1C5C2[C@H]3C[C@H]46 (stereo not given in full) do in these assays?
G9a block: 16.7%[59 µM]; Sfp PPTase inh: 25.9%

Results for Cc1ccc(C(=O)Oc2cc(N)n(S(=O)(=O)c3ccc(F)cc3)n2)cc1 ?
G9a block: 12.9%; BAZ2B block: 3.8%; PLK1 PBD inh: -5.2%; Sfp PPTase inh: -18.0%; JMJD2A Tudor: 10.5%; HP1b binding inh: 50.5%

How did CN[C@H](CC(C)C)C(=O)N[C@H]1C(=O)N[C@@H](CC(N)=O)C(=O)N[C@@H]2C(=O)N[C@H]3C(=O)N[C@H](C(=O)N[C@H](C(=O)O)c4cc(O)cc(O)c4-c4cc3ccc4O)[C@H](O)c3ccc(c(Cl)c3)Oc3cc2cc(c3O[C@@H]2O[C@H](CO)[C@@H](O)[C@H](O)[C@@H]2O[C@H]2C[C@](C)(N)[C@H](O)[C@H](C)O2)Oc2ccc(cc2Cl)[C@H]1O do in these assays?
G9a block: 1.5%[59 µM]

What do the screens show for `Cc1ccc(-n2c(/C=C\c3ccc(F)c(F)c3)nc3ccccc3c2=O)c(C)c1`?
G9a block: 12.2%[59 µM]; BAZ2B block: 2.0%; JMJD2A Tudor: -16.5%; HP1b binding inh: 16.1%

How did [N-]=[N+]=CC(=O)OC[C@H](N)C(=O)O do in these assays?
G9a block: 14.8%; BAZ2B block: 3.7%; PLK1 PBD inh: -4.7%; Sfp PPTase inh: -1.6%; JMJD2A Tudor: 31.6µM*; HP1b binding inh: 29.1%

How did O=C(CF)NC(NC(=S)Nc1cccc([N+](=O)[O-])c1)C(Cl)(Cl)Cl (stereo not given) do in these assays?
G9a block: 35.5µM*; BAZ2B block: -38.9%; PLK1 PBD inh: -19.9%; Sfp PPTase inh: -3.0%; JMJD2A Tudor: -28.2%; HP1b binding inh: 19.8%

Results for CCOc1ccc2nc(N(CCN(CC)CC)C(=O)c3ccc([N+](=O)[O-])cc3)sc2c1 ?
G9a block: 14.2%; PLK1 PBD inh: -7.6%; Sfp PPTase inh: inconclusive; JMJD2A Tudor: -18.9%; HP1b binding inh: -0.4%

What do the screens show for `O=C(O)CCCC[C@H]1SC[C@H]2NC(=O)N[C@@H]21`?
G9a block: 0.398µM*; Sfp PPTase inh: 14.6%

Results for Cc1onc(-c2ccccc2Cl)c1C(=O)OCC(=O)c1ccc2c(c1)OCCO2 ?
G9a block: 17.6%; BAZ2B block: 16.3%; PLK1 PBD inh: inconclusive; Sfp PPTase inh: -7.5%; JMJD2A Tudor: inconclusive; HP1b binding inh: -6.1%

Results for Cc1cccc(C2=NCC(=O)N(CC(=O)NCc3ccco3)c3sc4c(c32)CCCC4)c1 ?
G9a block: inconclusive; BAZ2B block: 44.7µM*; PLK1 PBD inh: -10.6%; Sfp PPTase inh: 22.4µM*; JMJD2A Tudor: 50.1µM*; HP1b binding inh: -22.4%

Results for CC(C)(C)NS(=O)(=O)c1ccc(OCC(=O)N2CCN(Cc3ccccc3)CC2)cc1 ?
G9a block: -24.8%; BAZ2B block: -16.8%; PLK1 PBD inh: -11.2%; Sfp PPTase inh: 14.9%; JMJD2A Tudor: -14.4%; HP1b binding inh: 1.4%

What do the screens show for `NC(=NCCc1ccc(I)cc1)SCCCc1cnc[nH]1`?
G9a block: inconclusive; Sfp PPTase inh: 8.1%

How did CCOC(=O)[C@]12Cc3cc4ccccc4cc3[C@H]1N(Cc1ccccc1)C(=O)c1cc(OC)ccc12 do in these assays?
PLK1 PBD inh: 10.6µM*

What do the screens show for `COc1cc2c(c(OC)c1OC)-c1ccc(O)c(=O)cc1[C@@H](NC(C)=O)CC2`?
PLK1 PBD inh: 0.9%; Sfp PPTase inh: -26.6%; JMJD2A Tudor: 56.2µM*; HP1b binding inh: 51.3%

What do the screens show for `O=c1[nH]c(=S)[nH]c(O)c1N=Nc1ccc(OC(F)F)cc1`?
G9a block: -41.7%; BAZ2B block: -18.4%; PLK1 PBD inh: -4.4%; Sfp PPTase inh: -3.6%; JMJD2A Tudor: -17.7%; HP1b binding inh: 34.8%

Results for c1ccc(CCCN2CCN(CCOC(c3ccccc3)c3ccccc3)CC2)cc1 ?
G9a block: 10µM*; PLK1 PBD inh: inconclusive; Sfp PPTase inh: -17.0%; JMJD2A Tudor: 56.2µM*; HP1b binding inh: 4.4%

What do the screens show for `CCC(=O)Nc1ccccc1-c1nc2ccccc2n(C(CC)C(=O)Nc2cccc(Cl)c2)c1=O` (stereo not given)?
G9a block: inconclusive; BAZ2B block: -3.5%; JMJD2A Tudor: 1.7%; HP1b binding inh: 29.3%

What do the screens show for `COc1cccc(-n2c(=S)[nH]c3ccccc3c2=O)c1`?
G9a block: 4.6%; BAZ2B block: -8.5%; PLK1 PBD inh: -5.1%; Sfp PPTase inh: 16.6%; JMJD2A Tudor: -1.4%; HP1b binding inh: 35.7%

How did CSc1ccc(CN2CCN(c3ccccc3C)CC2)cc1 do in these assays?
G9a block: 12.6µM*; BAZ2B block: inconclusive; PLK1 PBD inh: -1.0%; Sfp PPTase inh: -26.6%; JMJD2A Tudor: 4.47µM*; HP1b binding inh: -11.9%

Results for C/C(=N\N(C)c1ccccc1)c1c(O)[nH]c(=O)[nH]c1=O ?
G9a block: 50.1µM*; BAZ2B block: -3.3%; PLK1 PBD inh: 7.2%; Sfp PPTase inh: 7.2%; JMJD2A Tudor: -6.8%; HP1b binding inh: 21.4%

What do the screens show for `CC(=O)O[C@@H]1[C@@H](O)C2OC3C=C(C)C(=O)[C@@H](O)[C@]3(CO)C1(C)C21CO1` (stereo not given in full)?
Sfp PPTase inh: 2.4%

What do the screens show for `CCCCC/C=C\C/C=C\C/C=C\CCCCC(=O)NCCc1ccc(O)c(O)c1`?
Sfp PPTase inh: 11.1%

What do the screens show for `O=C1NC(=O)N(c2ccccc2F)C(=O)/C1=C/c1cn(CC(=O)N2CCOCC2)c2ccccc12`?
G9a block: 15.8µM*; BAZ2B block: -0.5%; PLK1 PBD inh: 4.74µM*; Sfp PPTase inh: inconclusive; JMJD2A Tudor: -0.4%; HP1b binding inh: 39.5%

What do the screens show for `NCC[C@H](O)C(=O)N[C@H]1C[C@@H](N)[C@@H](O[C@H]2O[C@@H](CN)[C@@H](O)[C@@H](O)[C@@H]2N)[C@@H](O[C@H]2O[C@@H](CO)[C@@H](O)[C@@H]2O)[C@@H]1O`?
G9a block: 2.9%[5.15 µM]; Sfp PPTase inh: 7.9%

Results for CCOC(=O)c1c(/N=C/C2C(=O)NC(=S)NC2=O)sc(C)c1C ?
G9a block: 35.5µM*; BAZ2B block: -10.1%; Sfp PPTase inh: 25.1µM*

How did Nc1c(C(=O)Nc2ccc(F)c(Cl)c2)sc2nc3c(cc12)N1CCC3CC1 do in these assays?
G9a block: 8.91µM*; BAZ2B block: -16.9%; JMJD2A Tudor: inconclusive; HP1b binding inh: 63.1%

What do the screens show for `Cc1ccc(OP2(=O)Nc3cc(C)c(C)cc3S2)cc1` (stereo not given)?
PLK1 PBD inh: 1.68µM*; JMJD2A Tudor: 1.26µM*; HP1b binding inh: -7.4%[57 µM]

How did COc1ccc(C2C(C#N)=C(N)Oc3c2c(=O)oc2ccccc32)cc1Cn1cc([N+](=O)[O-])cn1 (stereo not given) do in these assays?
G9a block: -3.5%; BAZ2B block: -20.6%[57.1 µM]; PLK1 PBD inh: 0.5%; Sfp PPTase inh: 16.7%; JMJD2A Tudor: -22.8%; HP1b binding inh: 30.0%
